Data from PubChem BioAssay (NCATS).
Several values for one entry are separate records, joined by “and”; a condition that tells them apart may be missing. Equal values may be shown once. Inconclusive results are not listed. Where a call stands in place of a potency, no number is given. Activity calls are given as the source filed them. Unless noted, the call rests on the fitted dose curve; in most records, active means well fitted curve in the direction sought with a large enough effect; inconclusive means small, poorly fitted or top-dose-only effect, or another doubt; inactive means no such curve, though single readings can be large; an effect the other way counts as inactive or inconclusive.

How the values were obtained:
[1] = biological target: Lysosomal acid glucosylceramidase (Homo sapiens) (UniProt P04062); assay: Glucocerebrosidase-p2 (AID 348; in the data active means potency below about 10 µM; further: potency means the concentration at half of the fitted maximal effect); settings: purified GBA, blue fluorogenic substrate, 40 min
Summary of the method: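 Compounds titrated from 0.6 nM upwards against 0.2 nM enzyme in pH 5.9 citric acid/KH2PO4, taurocholate, tween-20; blue fluorogenic substrate 80 uM, 40 min room temperature, stopped and read Ex 365/Em 440 for AC50.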

[2] = AP1 Signaling Pathway (AID 357; active means well fitted curve in either direction with a large enough effect, not every such curve was filed as active;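 further: ME-180 reporter cells stimulated with EGF at its EC50 level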); settings: ME-180 AP-1-bla reporter, EGF-induced, beta-lactamase ratio, 5 h
Summary of the method: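 Cells are seeded overnight, exposed to compound titrations and an EC50 level of EGF for 5 hours at 37 °C, then loaded with CCF4 dye for 2.5 hours. Beta-lactamase activity under the AP-1 element is read as a blue/green ratio.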

[3] = NFAT Signaling Pathway (AID 444; active means well fitted curve in either direction with a large enough effect, not every such curve was filed as active;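 further: carbachol stimulus at about its EC50 of 1 µM final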); settings: Jurkat NFAT-bla M1, carbachol, beta-lactamase ratio, 5 h
Summary of the method: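 Jurkat cells carrying an NFAT-driven β-lactamase reporter and co-transfected muscarinic M1 receptor were treated with compound plus carbachol (1 uM final, an EC50 level) for 5 h at 37 °C. CCF4 loading followed for 1 h at RT; 460/530 nm ratio gave %activity.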

[4] = Stat Signaling Pathway (AID 446; active means well fitted curve in either direction with a large enough effect, not every such curve was filed as active;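 further: ME-180 cervical cancer cells given 40 pM IL-6 alongside compound; SIE-controlled beta-lactamase reporter measured as 460/530 nm FRET emission ratio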); settings: ME-180 SIE beta-lactamase reporter, IL-6 stimulated, 5 h
Summary of the method: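 Screening format detects activators and inhibitors alike: ME-180 SIE-bla cells stimulated at 40 pM IL-6 for 5 hrs with compound, then dual-emission beta-lactamase read at 405 nm excitation.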

[5] = biological target: Mitogen-activated protein kinase 10 (Mus musculus) (UniProt Q61831); assay: JNK3 AlphaScreen Assay (AID 530; active means well fitted curve in either direction with a large enough effect, not every such curve was filed as active;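 further: kinase came from lysate of stimulated human HepG2 cells; signal reports phosphorylation of biotinylated GST-cJun 1-79 at Ser73 with 10 µM ATP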)
Summary of the method: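 Inhibitors reduce antibody binding to phosphorylated biotin-cJun, lowering AlphaScreen luminescence. Lysates from HepG2 cells pre-activated by IL-1beta plus TNF-alpha supplied JNK3; compounds were titrated.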

[6] = biological target: 3',5'-cyclic-AMP phosphodiesterase 4B (Homo sapiens) (UniProt Q07343); assay: qHTS Assay for Inhibitors of PDE-IV (AID 607; active means well fitted activation curve with a large enough effect in the main read-out, with a control signal flat, not every such curve was filed as active)
Summary of the method: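 The readout is membrane depolarisation from a cAMP-sensing CNG channel, detected with a potential dye at ex 535/em 590. Cells were HEK293-derived (endogenous PDE-IV) at 1000 cells/well, titrated up to 22.9 uM final.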

[7] = qHTS Assay for Lipid Storage Modulators (AID 1519; calls by dose curve); settings: Drosophila S3 cells, BODIPY lipid droplet/cell ratio, laser cytometry, cells loaded with oleic acid
Summary of the method: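 Cells seeded at 5,000 per well were treated with compounds over a concentration series and loaded with oleic acid (400 uM, as added). Lipid droplet fluorescence (488 nm excitation, 500-530 nm channel) was read by laser-scanning cytometry and normalized to 20 uM Triacsin C.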

[8] = biological target: ATP-dependent 6-phosphofructokinase (Trypanosoma brucei brucei) (UniProt O15648); assay: qHTS Assay to Find Inhibitors of T. brucei phosphofructokinase: hit validation (AID 492961);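 further: luminescence reports ADP formed as PFK phosphorylates fructose-6-phosphate with ATP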
Summary of the method: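 PFK 1.25 nM, F6P 0.5 mM, ATP 0.1 mM, MgCl2 5 mM, 0.1 M TEA pH 8.0, Tween20 0.01%, BSA 0.1%; 45 min RT. ADP-Glo two-step detection, luminescence. qHTS titration; curve fitting with curve-class categorization.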

[9] = biological target: Ubiquitin carboxyl-terminal hydrolase 1 (Homo sapiens) (UniProt O94782); assay: Inhibitors of USP1/UAF1: Pilot qHTS (AID 504865);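 further: rhodamine fluorescence freed from ubiquitin-rhodamine substrate followed over time; top concentration of the series differs between compounds; nearly all actives have a fitted effect of over 35% in size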
Summary of the method: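 Enzyme-free wells gave the negative control, while test wells held 1nM USP1/UAF1 preincubated with compound for 15 min at room temperature. Ub-Rho at 150nM final started the reaction, and fluorescence at 480/540 nm was recorded kinetically.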

[10] = biological target: DNA dC->dU-editing enzyme APOBEC-3G (Homo sapiens) (UniProt Q9HC16); assay: qHTS for inhibitors of Vif-A3G interactions: Validation (AID 588379)
Summary of the method: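 HeLa cells stably expressing Vif and A3G-eYFP, 700 cells/well, incubated overnight at 37 deg C, then exposed to compound overnight at 37 deg C. Inhibition of Vif-mediated degradation read as increased yellow fluorescence (Ex 488/Em 500-530) by laser-scanning cytometry.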

[11] = biological target: Luciferin 4-monooxygenase (Photinus pyralis) (UniProt P08659); assay: Biochemical firefly luciferase enzyme assay for NPC (AID 624030);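 further: purified P. pyralis luciferase at 10 nM with luciferin and ATP substrate; nearly all actives have a fitted effect of over 70% in size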
Summary of the method: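 Counter-screen for direct inhibition of the luciferase enzyme by approved-drug library compounds, run at 10 nM enzyme in 50 mM Tris acetate (final). Luminescence was read within 5 min of enzyme-buffer addition and normalized to PTC124 versus DMSO (0%).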

[12] = S16 Schwann cell viability assay (CellTiter-Glo assay) (AID 624031);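 further: cellular ATP luminescence as a viability measure; nearly all actives have a fitted effect of over 70% in size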
Summary of the method: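 Untransfected S16 rat Schwann cells; compound 24 h, 37 °C/5% CO2; CellTiter-Glo ATP luminescence. % activity vs no-cell wells and DMSO controls (0%); concentration-effect curves classed by r2, response magnitude, activity.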

[13] = S16 Schwann cell PMP22 intronic element firefly luciferase assay (AID 624032); further: nearly all actives have a fitted effect of over 30% in size
Summary of the method: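 Rat S16 Schwann cells stably carrying a PMP22 intronic element-driven Fluc reporter were seeded overnight, then exposed to compounds for 24 h at 37 °C. Luminescence was normalized to PTC124 (positive control) and DMSO (0% activity).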

[14] = S16 Schwann cell PMP22 intronic element beta-lactamase assay (AID 624044; calls by dose curve; further: nearly all actives have a fitted effect of over 15% in size)
Summary of the method: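 Rat S16 Schwann cells with beta-Lac driven by a PMP22 intronic element, compound-treated 24 h at 37 °C. LiveBLAzer FRET B/G read: 460 nm normalized to potassium clavulanate vs DMSO; 535 nm FRET as viability; concentration-effect curves classified.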

[15] = system: Zika virus NS2B-NS3 protease; assay: Primary screen GU AMC qHTS for Zika virus inhibitors (AID 1347154); further: nearly all actives have a fitted effect of over 70% in size
Summary of the method: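 Unlinked Zika NS2B hydrophilic domain/NS3 protease domain noncovalent complex (25 nM final) in 10 mM Tris-HCl pH 8.0, 0.01% Tween 20, with AMC peptide substrate. Fluorescence (ex 340, em 450 nm) change over 15 min, room temperature; percent inhibition fitted to 4-parameter Hill equation.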

[16] = Primary qHTS for small molecule stabilizers of the endoplasmic reticulum resident proteome: Secreted ER Calcium Modulated Protein (SERCaMP) assay (AID 1508630)
Summary of the method: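 GLuc-SERCaMP-expressing SH-SY5Y cells, pretreated 16 h with compound, are challenged with thapsigargin to empty ER calcium stores; after 4 h, coelenterazine is added directly to the medium and luminescence is imaged.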

[17] = qHTS profiling for inhibitors of Plasmodium falciparum proliferation (AID 504749); further: nearly all actives have a fitted effect of over 60% in size; settings: P. falciparum in erythrocytes, SYBR Green DNA, 72 h, at 28.7 µM (top of the series)
Summary of the method: (§1)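 Parasite proliferation within erythrocytes, 72 h exposure. Endpoint: SYBR Green I fluorescence after overnight lysis at room temperature. Controls: 0.29 uM artemisinin, DMSO.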

[18] = system: 3D7; assay: as above; settings: P. falciparum in erythrocytes, SYBR Green DNA, 72 h; series mostly up to 28.7 µM
Summary of the method: as §1

[19] = system: 7G8; assay: as above; settings: P. falciparum in erythrocytes, SYBR Green DNA, 72 h; series mostly up to 28.7 µM
Summary of the method: as §1

[20] = system: AA1029; assay: as above; settings: P. falciparum in erythrocytes, SYBR Green DNA, 72 h; series mostly up to 28.7 µM
Summary of the method: as §1

[21] = system: AS120; assay: as above; settings: P. falciparum in erythrocytes, SYBR Green DNA, 72 h; series mostly up to 28.7 µM
Summary of the method: as §1

[22] = system: ATS189; assay: as above; settings: P. falciparum in erythrocytes, SYBR Green DNA, 72 h; series mostly up to 28.7 µM
Summary of the method: as §1

[23] = system: ATS95; assay: as above; settings: P. falciparum in erythrocytes, SYBR Green DNA, 72 h; series mostly up to 28.7 µM
Summary of the method: as §1

[24] = system: C2A; assay: as above; settings: P. falciparum in erythrocytes, SYBR Green DNA, 72 h; series mostly up to 28.7 µM
Summary of the method: as §1

[25] = system: CP185; assay: as above; settings: P. falciparum in erythrocytes, SYBR Green DNA, 72 h; series mostly up to 28.7 µM
Summary of the method: as §1

[26] = system: CP191; assay: as above; settings: P. falciparum in erythrocytes, SYBR Green DNA, 72 h; series mostly up to 28.7 µM
Summary of the method: as §1

[27] = system: CP192; assay: as above; settings: P. falciparum in erythrocytes, SYBR Green DNA, 72 h; series mostly up to 28.7 µM
Summary of the method: as §1

[28] = system: CP194; assay: as above; settings: P. falciparum in erythrocytes, SYBR Green DNA, 72 h; series mostly up to 28.7 µM
Summary of the method: as §1

[29] = system: CP201; assay: as above; settings: P. falciparum in erythrocytes, SYBR Green DNA, 72 h; series mostly up to 28.7 µM
Summary of the method: as §1

[30] = system: CP203; assay: as above; settings: P. falciparum in erythrocytes, SYBR Green DNA, 72 h; series mostly up to 28.7 µM
Summary of the method: as §1

[31] = system: CP211; assay: as above; settings: P. falciparum in erythrocytes, SYBR Green DNA, 72 h; series mostly up to 28.7 µM
Summary of the method: as §1

[32] = system: CP215; assay: as above; settings: P. falciparum in erythrocytes, SYBR Green DNA, 72 h; series mostly up to 28.7 µM
Summary of the method: as §1

[33] = system: CP217; assay: as above; settings: P. falciparum in erythrocytes, SYBR Green DNA, 72 h; series mostly up to 28.7 µM
Summary of the method: as §1

[34] = system: CP237; assay: as above; settings: P. falciparum in erythrocytes, SYBR Green DNA, 72 h; series mostly up to 28.7 µM
Summary of the method: as §1

3',5'-cyclic-AMP phosphodiesterase 4B (Homo sapiens), sequence (Q07343 whole entry, looked up): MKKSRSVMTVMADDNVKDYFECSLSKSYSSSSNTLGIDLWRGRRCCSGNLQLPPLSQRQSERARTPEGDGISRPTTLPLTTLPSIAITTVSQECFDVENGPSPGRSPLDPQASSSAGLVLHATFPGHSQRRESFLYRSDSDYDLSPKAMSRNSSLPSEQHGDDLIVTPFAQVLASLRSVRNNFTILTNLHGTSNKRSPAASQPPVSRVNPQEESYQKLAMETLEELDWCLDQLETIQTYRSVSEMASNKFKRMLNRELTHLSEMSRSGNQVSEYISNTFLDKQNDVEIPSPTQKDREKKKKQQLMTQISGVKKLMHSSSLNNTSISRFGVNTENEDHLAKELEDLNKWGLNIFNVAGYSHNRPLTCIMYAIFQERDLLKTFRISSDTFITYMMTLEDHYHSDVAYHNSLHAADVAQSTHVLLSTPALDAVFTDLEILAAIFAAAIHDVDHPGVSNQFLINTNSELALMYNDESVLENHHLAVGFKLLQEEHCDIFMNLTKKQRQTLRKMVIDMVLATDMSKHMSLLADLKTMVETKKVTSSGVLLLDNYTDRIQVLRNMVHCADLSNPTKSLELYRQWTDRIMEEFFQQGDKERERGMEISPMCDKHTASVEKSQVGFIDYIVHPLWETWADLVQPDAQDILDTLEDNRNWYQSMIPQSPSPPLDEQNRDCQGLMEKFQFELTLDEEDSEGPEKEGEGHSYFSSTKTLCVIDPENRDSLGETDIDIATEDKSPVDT
Ubiquitin carboxyl-terminal hydrolase 1 (Homo sapiens), sequence (O94782 whole entry, looked up): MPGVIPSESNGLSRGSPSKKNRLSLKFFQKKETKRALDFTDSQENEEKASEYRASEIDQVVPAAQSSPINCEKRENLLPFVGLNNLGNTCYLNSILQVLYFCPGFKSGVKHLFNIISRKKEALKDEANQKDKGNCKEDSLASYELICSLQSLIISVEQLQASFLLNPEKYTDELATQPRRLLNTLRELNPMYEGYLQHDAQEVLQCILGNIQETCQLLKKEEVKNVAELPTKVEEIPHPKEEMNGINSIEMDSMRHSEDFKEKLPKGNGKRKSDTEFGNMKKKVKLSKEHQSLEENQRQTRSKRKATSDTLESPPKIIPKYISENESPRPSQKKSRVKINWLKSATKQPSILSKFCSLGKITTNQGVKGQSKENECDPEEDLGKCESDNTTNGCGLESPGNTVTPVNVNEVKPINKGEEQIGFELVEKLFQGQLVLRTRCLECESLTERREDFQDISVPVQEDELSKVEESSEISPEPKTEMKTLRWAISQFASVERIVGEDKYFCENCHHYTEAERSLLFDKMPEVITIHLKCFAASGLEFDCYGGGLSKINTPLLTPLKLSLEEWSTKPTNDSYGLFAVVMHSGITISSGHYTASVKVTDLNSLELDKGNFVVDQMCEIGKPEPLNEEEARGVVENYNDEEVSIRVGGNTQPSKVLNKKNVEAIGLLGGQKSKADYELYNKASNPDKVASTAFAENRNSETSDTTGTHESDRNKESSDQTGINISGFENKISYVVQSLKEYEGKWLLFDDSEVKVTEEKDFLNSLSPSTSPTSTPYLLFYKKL
DNA dC->dU-editing enzyme APOBEC-3G (Homo sapiens), sequence (Q9HC16 whole entry, looked up): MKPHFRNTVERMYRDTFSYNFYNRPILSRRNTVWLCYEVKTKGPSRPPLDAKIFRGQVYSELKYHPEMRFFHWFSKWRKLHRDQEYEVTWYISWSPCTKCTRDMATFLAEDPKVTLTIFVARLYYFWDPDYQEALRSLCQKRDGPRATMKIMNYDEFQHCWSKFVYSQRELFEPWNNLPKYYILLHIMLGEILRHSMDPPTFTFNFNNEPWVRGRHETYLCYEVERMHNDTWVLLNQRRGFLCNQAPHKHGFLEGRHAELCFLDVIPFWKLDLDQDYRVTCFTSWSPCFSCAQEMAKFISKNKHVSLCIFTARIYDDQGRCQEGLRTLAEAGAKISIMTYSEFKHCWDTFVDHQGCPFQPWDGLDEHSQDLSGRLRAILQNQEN
Lysosomal acid glucosylceramidase (Homo sapiens), sequence (P04062 whole entry, looked up): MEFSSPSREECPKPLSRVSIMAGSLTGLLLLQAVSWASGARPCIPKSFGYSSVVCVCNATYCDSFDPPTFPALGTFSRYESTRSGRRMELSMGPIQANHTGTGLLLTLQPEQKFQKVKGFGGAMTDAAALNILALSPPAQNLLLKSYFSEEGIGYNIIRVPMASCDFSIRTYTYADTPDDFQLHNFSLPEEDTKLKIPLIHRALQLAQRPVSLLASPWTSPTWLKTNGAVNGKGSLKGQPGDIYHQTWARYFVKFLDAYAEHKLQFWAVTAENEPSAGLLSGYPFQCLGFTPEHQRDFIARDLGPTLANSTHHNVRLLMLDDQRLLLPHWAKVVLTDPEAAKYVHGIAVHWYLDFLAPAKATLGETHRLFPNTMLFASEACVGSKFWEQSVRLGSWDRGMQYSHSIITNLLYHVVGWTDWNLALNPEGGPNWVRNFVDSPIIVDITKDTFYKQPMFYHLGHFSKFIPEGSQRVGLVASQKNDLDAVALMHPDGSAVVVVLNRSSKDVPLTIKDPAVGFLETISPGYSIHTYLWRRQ
Luciferin 4-monooxygenase (Photinus pyralis), sequence (P08659 whole entry, looked up): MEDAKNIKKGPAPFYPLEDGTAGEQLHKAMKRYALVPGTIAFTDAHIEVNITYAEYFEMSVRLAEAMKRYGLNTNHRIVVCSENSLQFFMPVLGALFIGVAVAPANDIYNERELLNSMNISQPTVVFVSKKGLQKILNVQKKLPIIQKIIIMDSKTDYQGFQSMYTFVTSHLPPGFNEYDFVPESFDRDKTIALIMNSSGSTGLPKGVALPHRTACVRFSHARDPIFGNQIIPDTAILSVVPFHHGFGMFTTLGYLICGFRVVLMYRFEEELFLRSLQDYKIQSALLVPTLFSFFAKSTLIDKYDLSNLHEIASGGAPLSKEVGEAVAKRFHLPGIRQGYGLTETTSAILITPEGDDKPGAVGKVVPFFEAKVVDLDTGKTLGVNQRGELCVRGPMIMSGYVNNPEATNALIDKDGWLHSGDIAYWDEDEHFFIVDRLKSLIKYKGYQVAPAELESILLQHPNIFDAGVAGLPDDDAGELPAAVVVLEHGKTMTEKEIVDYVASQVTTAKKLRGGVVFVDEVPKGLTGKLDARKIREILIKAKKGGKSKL
ATP-dependent 6-phosphofructokinase (Trypanosoma brucei brucei), sequence (O15648 whole entry, looked up): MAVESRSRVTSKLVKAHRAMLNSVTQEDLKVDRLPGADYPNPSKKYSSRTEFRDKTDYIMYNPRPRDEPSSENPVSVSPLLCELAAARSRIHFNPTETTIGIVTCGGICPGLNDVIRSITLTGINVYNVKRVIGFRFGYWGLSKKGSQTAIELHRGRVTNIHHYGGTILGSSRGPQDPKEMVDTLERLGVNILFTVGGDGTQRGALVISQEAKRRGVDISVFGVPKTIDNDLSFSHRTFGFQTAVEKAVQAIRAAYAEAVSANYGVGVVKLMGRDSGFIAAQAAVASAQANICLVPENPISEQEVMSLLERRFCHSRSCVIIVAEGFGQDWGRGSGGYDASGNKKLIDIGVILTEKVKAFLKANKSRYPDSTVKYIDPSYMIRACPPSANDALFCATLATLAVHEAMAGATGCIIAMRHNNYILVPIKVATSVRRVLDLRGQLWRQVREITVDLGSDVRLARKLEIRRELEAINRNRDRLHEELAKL

COC(=O)[C@@H]1[C@@H]2C[C@H]3c4[nH]c5ccccc5c4CCN3C[C@@H]2CC[C@@H]1O
Potency [1]: > 11.4 µM (inactive) | activity change, negative = inhibition ([2]; at 7.69 µM (top of the series)): -0.0828% (inactive) | activity change, negative = inhibition ([2]; at 17.2 µM (top of the series)): 0.544% (inactive) and 5.73% (inactive) and 0.793% (inactive) | activity change, negative = inhibition ([3]; at 7.69 µM (top of the series)): -0.996% (inactive) | activity change, negative = inhibition ([3]; at 17.2 µM (top of the series)): -15% (inactive) and 0.703% (inactive) and 5.17% (inactive) | activity, negative = inhibition ([4]; at 7.69 µM (top of the series)): 0.353% (inactive) | activity, negative = inhibition ([4]; at 17.2 µM (top of the series)): 5.5% (inactive) and -1.53% (inactive) and 0.108% (inactive) | Potency [5]: inactive | Potency [6]: inactive | activity change, negative = inhibition ([7]; at 25.7 µM (top of the series)): 1.23% (inactive) and -2.04% (inactive) and -1.29% (inactive) | max response ([7]; measured here: cell count channel max response): -5.31% and -9.47% and 16% | max response ([7]; measured here: lipid channel max response): -5.26% and -13% and 13.4% | outcome [8]: inactive | Potency [9]: inactive | Potency [10]: inactive | Potency [11]: inactive | outcome [12]: inactive | Potency [13]: inactive | Potency [14]: inactive | Potency [15]: inactive | Potency [16]: inactive | activity, negative = inhibition ([17]; parasite line A): 13.9% (inactive) | activity, negative = inhibition ([17]; parasite line B): -2.77% (inactive) | Potency [18]: inactive | Potency [19]: inactive | Potency [20]: inactive | Potency [21]: inactive | Potency [22]: inactive | Potency [23]: inactive | Potency [24]: inactive | Potency [25]: inactive | Potency [26]: inactive | Potency [27]: inactive | Potency [28]: inactive | Potency [29]: inactive | Potency [30]: inactive | Potency [31]: inactive | Potency [32]: inactive | Potency [33]: inactive | Potency [34]: inactive
